NALP3 yeast inh = NALP3 inhibition in yeast | 330,000 tested, 0.39% active | inhibition, % at 10 µM | Yeast reconstituted NLRP3/ASC/caspase-1, beta-gal luminescence, 24 h | AID 2825;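 active = inhibition of 50% or more; inactive = inhibition below 50%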;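 note: plate controls were induced DMSO wells for no effect and uninduced yeast grown without galactose for full effect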
PfHsp90 yeast 2 = reduces growth (ATP signal) of yeast expressing P. falciparum Hsp90; AID 504621; 310,000 tested, 0.32% active; inhibition, % at 9.4 µM; S. cerevisiae expressing PfHsp90, BacTiter-Glo ATP, 48 h; yeast lacking PDR1 and PDR3 efflux regulators;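 active = every replicate shows inhibition above about 80%, whatever the replicate mean, limit read from the data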;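 note: 0% = DMSO neutral controls and 100% = 20 µM radicicol positive controls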
NALP1 yeast inh = blocks the NALP1 inflammasome reconstituted in yeast. AID 2071. 280,000 tested, 0.61% active. S. cerevisiae NALP1/ASC/caspase-1 growth, X-gal OD620, 72 h. inhibition, % at 10 µM; in the data active = inhibition mostly above about 24%, no sharp cut-off; inactive = mostly below about 32%
tim23-1 inh = tim23-1 yeast growth inhibition | S. cerevisiae tim23-1 growth, BacTiter-Glo luminescence, 24 h | inhibition, % at 20 µM | 330,000 tested, 1.3% active;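 active = growth inhibition of the mutant yeast at or above 50%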;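 note: temperature-sensitive mutant grown at 25 °C; plate controls were DMSO-treated mutant yeast for no effect and medium wells lacking yeast for full effect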
tim10-1 inh = tim10-1 yeast growth inhibition | inhibition, % at 20 µM | AID 463190 | S. cerevisiae tim10-1 ts strain growth, BacTiter-Glo, 24 h | 330,000 tested, 2.2% active;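 active = inhibition of at least 40%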;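 note: mutant grown at 25 °C; 0% = DMSO wells with yeast and 100% = wells holding no yeast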
TIM10 inh = TIM10 yeast growth inhibition; S. cerevisiae TIM10 strain growth, BacTiter-Glo luminescence, 24 h; inhibition, % at 10 µM; 330,000 tested, 1.4% active;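 active = inhibition of 40% or more at the single tested concentration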;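 note: wild-type TIM10 isogenic control strain grown at permissive 25 °C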
tim10-1 conf = tim10-1 yeast growth inhibition, confirmed | AID 463213 | 7,400 tested, 56% active | shares compounds with tim10-1 inh | S. cerevisiae tim10-1 ts strain growth, BacTiter-Glo, 24 h | inhibition, % at 20 µM;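 active = inhibition of yeast growth at or above a set limit in either of two repeat tests at 20 µM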;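 note: tim10-1 mutant grown at permissive 25 °C to find synthetic lethal compounds; 0% = DMSO yeast wells and 100% = medium wells without yeast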
An asterisk follows results filed as active; · = no result given. The list is not random: actives were taken first. Their share in the collection is about 4.2%.

SMILES | NALP3 yeast inh | PfHsp90 yeast 2 | NALP1 yeast inh | tim23-1 inh | tim10-1 inh | TIM10 inh | tim10-1 conf
CN(C)C1(c2nnnn2CCOC(=O)Nc2ccc(Cl)cc2)CCCCC1 | 0 | 8 | 0 | 45 | 41* | 29 | 37*
CC12C=CC(=O)CC1CCC1C2CCC2(C)C(O)C(O)CC12 (stereo not drawn) | · | 16 | · | · | · | · | ·
N#CC(C#N)=Cc1ccc(N2CCCC2)cc1 | 42 | 7 | 7 | 10 | 41* | -2 | 17
CCOC(=O)C1=C(C)OC(N)=C(C(=O)OCC)[C@@]12C(=O)N(CC(N)=O)c1ccccc12 | 10 | 10 | 4 | 8 | 10 | 10 | ·
O=C(N/N=C/c1c(O)n(CCc2ccccc2)c(=O)[nH]c1=O)c1ccccc1 | 5 | · | -6 | -1 | 20 | 5 | ·
COc1ccc2nc3c(C)n(C)ccc-3c2c1 | · | -27 | · | · | · | · | ·
O=C1CN=C(c2ccccc2)c2cc(Br)ccc2N1Cc1cc(=O)n2ccccc2n1 | -2 | 3 | 20 | 19 | 41* | 25 | 5
COc1ccccc1N1C(=O)CC(=O)NC1=O | 11 | 15 | 6 | 5 | 13 | -6 | ·
CCOc1cc2c(cc1OCC)-n1cccc1C(c1cccc([N+](=O)[O-])c1)NC2 (stereo not drawn) | 18 | -7 | 12 | 19 | 23 | -6 | ·
Cc1cc(OC(=O)CCNC(=O)OC(C)(C)C)c2c3c(c(=O)oc2c1)CCC3 | -66 | · | 1 | 35 | 45* | 18 | 39*
C[C@H]1[C@H](OC(=O)CCC(=O)NCc2ccc(C(=O)O)cc2)O[C@@H]2O[C@@]3(C)CC[C@H]4[C@H](C)CC[C@@H]1C24OO3 | 5 | -2 | 18 | 21 | 43* | 10 | 20
CC1C(OC(=O)CCC(=O)NC(C)(C)CO)O[C@H]2OC3(C)CC[C@H]4[C@H](C)CCC1C24OO3 (stereo partly drawn) | -11 | -59 | 30 | 11 | 18 | 19 | ·
Cc1ccsc1C(=O)C1CCCN(Cc2cccn2-c2ccccn2)C1 (stereo not drawn) | 9 | 23 | 4 | 1 | 9 | -13 | ·
CCN(CC)CCCOC(=O)C(OC(C)C)(c1ccccc1)c1ccccc1 | 16 | 23 | 10 | 12 | 42* | 8 | 12
CN(C)C(=O)Oc1ccc2c(c1)O/C(=C\c1cccc(Cl)c1)C2=O | 14 | -4 | 13 | 36 | 41* | 23 | 32*
Oc1ccc2c3c1OC1c4oc5ccccc5c4C[C@@]4(O)[C@@H](C2)N(CC2CC2)CC[C@]314 (stereo partly drawn) | 7 | · | · | 15 | 13 | 3 | ·
C[C@]12CCC3C(CC[C@H]4C[C@@H](O)CC[C@]34C)C1C[C@@H](O)[C@@H]2O (stereo partly drawn) | · | -6 | · | · | · | · | ·
O=C(O)c1ccccc1-c1ccc(C=C2C(=O)N(c3ccccc3)C(=S)N(c3ccccc3)C2=O)o1 | 14 | -3 | -3 | 35 | 43* | 18 | 39*
COc1ccccc1-n1c(O)c(C=NCCN2CCNCC2)c(=O)[nH]c1=O | 21 | · | 0 | 3 | 3 | 7 | ·
COC(=O)C[C@]1(C(=O)OC)CN(C#N)N(c2ccc(Cl)cc2)C12c1ccccc1-c1ccccc12 | 26 | -10 | -2 | 25 | 46* | 32 | 21
Cc1ccc(CN2CCSc3ccc(C(=O)N4CCC5(CC4)OCCO5)cc32)cc1 | 4 | -5 | -3 | 43 | 46* | 5 | 3
O=C(CCCOc1ccc(Cl)cc1Cl)N1CCC2(CC1)OCCO2 | 18 | · | -4 | 30 | 42* | 24 | 33*
COCCCn1c(N)c(C(=O)Nc2ccccc2)c2nc3ccccc3nc21 | 7 | · | 33 | 40 | 48* | 17 | 27
Cc1cc(C)n2nc(C)[n+](C)c2n1 | 19 | 19 | 11 | 12 | 6 | 5 | ·
c1ccc(-c2cc(-c3ccccc3)[n+](-c3ccccc3)c(-c3ccccc3)c2)cc1 | 14 | -26 | · | 20 | 22 | 24 | ·
SMILES | NALP3 yeast inh | PfHsp90 yeast 2 | NALP1 yeast inh | tim23-1 inh | tim10-1 inh | TIM10 inh | tim10-1 conf
CCCCOP(=O)(CN1CCOCC1)OCCCC | -7 | -1 | -5 | 11 | 6 | -9 | ·
O=C(Nc1ccc(C(F)(F)F)cc1)c1cccn(Cc2ccc3c(c2)OC(F)(F)O3)c1=O | 14 | 0 | 11 | 12 | 46* | 33 | 21
Nc1c(C(=O)OCc2ccccc2)c2nc3ccccc3nc2n1Cc1cccs1 | 15 | · | 5 | 22 | 45* | 2 | 20
O=C(N/N=C/c1c(O)n(C2CCCCC2)c(=S)[nH]c1=O)c1ccccc1O | 26 | 10 | -1 | 24 | 53* | -3 | 4
c1cc(OCCN2CC2)ccn1 | · | 13 | · | · | · | · | ·
Cn1c(O)c(C=NC2CC3CCC2(C)C3(C)C)c(=O)[nH]c1=O (stereo not drawn) | 6 | -15 | -19 | 31 | 26 | 11 | ·
CCCCn1c(O)c(C=NC2CC3CCC2(C)C3(C)C)c(=O)[nH]c1=O (stereo not drawn) | 4 | -13 | 35 | 25 | 55* | 38 | 40*
CCN(CC)C(=O)c1ccc(NC(=S)NC(=O)CCc2ccccc2)cc1 | 5 | 3 | 3 | 33 | 42* | 23 | 21
N#C/C(=C(/O)c1ccc(S(=O)(=O)N(CCCl)CCCl)cc1)c1nc2ccccc2[nH]1 | -2 | -7 | · | -24 | -2 | -53 | ·
CCOC(=O)N(c1ccccc1)P1(=S)OCC(C)O1 (stereo not drawn) | 9 | · | 12 | 7 | 50* | -20 | 12
CN(C)C(=O)Oc1ccc2oc(=O)cc(-c3cc4ccccc4o3)c2c1 | 20 | -18 | 22 | 29 | 40 | 19 | 8
O=C1NC(=O)C(Nc2ccccc2)C(=O)N1 | · | 0 | · | · | · | · | ·
COc1cc(/C=N/NP(=S)(c2ccccc2)c2ccccc2)ccc1O | 2 | 1 | -24 | 19 | 16 | 6 | ·
COc1ccccc1N1CCN(CCc2c[nH]c3cc4c(cc23)OCO4)CC1 | · | 36 | · | · | · | · | ·
CN(C)C1C(=O)C(C(N)=O)=C(O)C2(O)C(=O)C3=C(O)c4c(O)cccc4C(C)(O)C3CC12 (stereo not drawn) | · | -9 | 9 | · | · | · | ·
NS(=O)(=O)c1ccc(N2CCNCC2)cc1 | 11 | -21 | 12 | 11 | 2 | 2 | ·
CCOC(=O)N(c1ccccc1)P1(=S)OCCO1 | 4 | 9 | 13 | 6 | -1 | -9 | ·
Cc1ccc(-c2cc(-c3ccc(C)cc3)[n+](-c3ccccc3)c(-c3ccc(C)cc3)c2)cc1 | 31 | -10 | · | 47 | 43* | 15 | 23
